For 33 compounds, outcome results are on record in PubChem BioAssay AID686997 (Broad Institute, 2013).

Entries with a potency or affinity are not part of this list. Calls of active or inactive are those of the source.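 The calls were made as follows: active = compound lowering the viability signal whose fitted half-maximal dose is at most twice its top tested dose; inconclusive = flat curve with 30 to 70% inhibition, or poor fit; inactive = the rest.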

This experiment can be described thus: PubChem AID 686997.

Consider `S=C(NCc1ccccc1)NCC1COc2ccccc2O1` (stereo not drawn), for which the compound was called inactive.
Consider `S=C(NCCCc1ccccc1)Nc1ccccc1`, for which the outcome was inactive.
Take `COC(=O)C1=C(C)N(Cc2ccccc2)C(=S)N[C@H]1c1cccc(F)c1`: the result was inactive.
Then `O=C(NC(=S)NCC1COc2ccccc2O1)c1ccc(Cl)cc1` (stereo not drawn), with “inactive”.
Regarding `CC(C)CC1(C)N=C(c2ccccc2)C(=S)N1` (stereo not drawn), the result was inactive.
Turning to `O=C(NCCN1CCCCC1)[C@H]1N[C@H]2c3ccc(-c4ccncc4)c(=O)n3C[C@H]2[C@@H]1CO`, the call was inactive.
The same measure for `COC(=O)C1=C(C)N(Cc2ccc(F)cc2)C(=S)NC1c1ccc(F)cc1` (stereo not drawn): “inactive”; for `CCCCN1C(=S)NC[C@@H]1Cc1ccccc1`: “inactive”; for `COc1cccc(NC(=S)NC(=O)Cc2ccc(Cl)cc2)c1`: “inactive”.
As for `O=C(Cc1ccccc1)N[C@H]1C=C[C@@H](CC(=O)N2CCOCC2)O[C@@H]1CO`, the compound was called inactive.
Take `CCc1ccc(C(C)NC(=S)NCc2ccc(F)cc2)cc1` (stereo not drawn): the result was inactive.
As for `CCCCNC(=S)N/N=C/c1ccc(C#N)cc1`, the outcome was inactive.
On to `Fc1ccccc1NC(=S)NCCc1cccc(Cl)c1`, for which the outcome was inactive.
In the case of `CCc1nc(N2CCCCC2C)c2oc3ccccc3c2n1` (stereo not drawn), the result was inactive.
As for `O=C(NC(=S)Nc1ccccc1N1CCOCC1)c1cccc([N+](=O)[O-])c1`, the outcome was inactive.
Then `COc1ccccc1NC(=S)NCc1ccccc1Cl`, with “inactive”.
In the case of `COC(=O)C1=C(C)N(CC(C)C)C(=S)NC1c1cccc(F)c1` (stereo not drawn), the compound was classed as inactive.
With `Fc1ccccc1NC(=S)NN(Cc1ccccc1)c1ccccc1`, the compound was classed as inactive.
The same measure for `COc1ccc(NC(=S)NCc2ccc(Cl)cc2)c(OC)c1`: “inactive”.
Turning to `COc1ccccc1CNC(=S)NCc1ccc(Cl)cc1`, the result was inactive.
Take `COc1ccccc1NC(=S)NCc1ccc(Cl)cc1`: the compound was called inactive.
On to `CCOC(=O)NC(=S)Nc1ccc(C(C)(C)C)cc1`, for which the result was inactive.
For `CO[C@H]1CN(C)C(=O)c2cc(NC(=O)C3CC3)ccc2OC[C@@H](C)N(Cc2cncnc2)C[C@H]1C`, the compound was classed as inactive.
For `O=C(NC(=S)Nc1ccccc1N1CCCC1)c1ccc([N+](=O)[O-])cc1`, the outcome was inactive.
As for `Cc1cc(C(=O)NC(=S)Nc2ccccc2N2CCOCC2)ccc1[N+](=O)[O-]`, the call was inactive.
Consider `O=C(NC(=S)Nc1cccc(F)c1)c1cccc([N+](=O)[O-])c1`, for which the compound was called inactive.
With `O=C(NC(=S)Nc1ccccc1N1CCCC1)c1ccccc1[N+](=O)[O-]`, the compound was classed as inactive.
`O=C(NC(=S)Nc1ccc(Br)cc1)C1CCC1`: the result was inactive.
For `Cc1ccc(C)c(NC(=O)C2(C)CCCN2C(=O)C(C)C)c1` (stereo not drawn), the compound was classed as inactive.
The same measure for `O=C(NC(=S)Nc1cc(Cl)ccc1N1CCOCC1)c1ccccc1[N+](=O)[O-]`: “inactive”; for `CCc1ccc(C(=O)NC(=S)NCc2cccnc2)cc1`: “inactive”.
As to `Cc1ccc(C(=O)NC(=S)Nc2ccc(N3CCOCC3)cc2)cc1`, the call was inactive.
With `COc1ccc(CNC(=S)NCc2ccc(OC(C)C)cc2)cc1`, the outcome was inactive.
